Source: PubChem BioAssay (Tox21)
Values without a mark were called inactive. Results filed as inconclusive are left out. Where a call stands in place of a potency, no number is given. Calls of active or inactive are those of the source. Unless noted, calls come from the whole dose curve; as a rule, active = well fitted curve in the direction sought with a large enough effect in the repeat runs; inconclusive = weak or mixed curves; inactive = no such curve, though single readings can be large; an effect the other way counts as inactive or inconclusive.

Columns and labels:
[1] = qHTS assay to identify small molecule agonists of the TGF-beta/Smad signaling pathway - cell viability counter screen (AID 1346829); note: top concentration of the series differs between compounds; nearly all actives have a fitted effect of over 45% in size
Outline: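 Tox21 qHTS format: SBE-bla HEK 293T cells treated with DMSO-dissolved compounds for 5 hr; CellTiter-Glo luminescence after 30 min at room temperature.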

[2] = qHTS assay to identify small molecule agonists of the TGF-beta/Smad signaling pathway (AID 1346859; active = well fitted activation curve with a large enough effect in the signal ratio in the repeat runs, not every such curve was filed as active; the % refers to the signal ratio; note: series mostly up to about 77 µM)
Outline: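 Smad-responsive beta-lactamase reporter cells (HEK 293T) received compounds from DMSO stocks after overnight attachment, were incubated 5 hr, then treated 2 hr with FRET substrate before dual-emission fluorescence measurement (405 nm excitation).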

[3] = biological target: Thyrotropin-releasing hormone receptor (Homo sapiens) (UniProt P34981); assay: qHTS assay to identify small molecule antagonists of the thyrotropin-releasing hormone receptor (TRHR) signaling pathway (AID 1346877; active = well fitted inhibition curve with a large enough effect in the repeat runs, not every such curve was filed as active; note: series mostly up to about 51 µM)
Outline: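 Calcium signal in dye-loaded TRHR/HEK293 cells; compounds added 5 min before TRH (1 nM final); fluorescence monitored 3 min at 1 s steps.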

[4] = biological target: Thyrotropin-releasing hormone receptor (Homo sapiens) (UniProt P34981); assay: qHTS assay to identify small molecule agonists of the thyrotropin-releasing hormone receptor (TRHR) signaling pathway (AID 1346891; calls by dose curve;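 note: HEK293 cells expressing TRHR with calcium dye readout; series mostly up to about 58 µM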)
Outline: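 Agonist-mode calcium mobilisation screen: TRHR-transfected HEK293 cells cultured overnight (18 h), dye-loaded for 2 h at 37 °C, exposed to compounds, and monitored by fluorescence for 3 min.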

[5] = Human pregnane X receptor (PXR) small molecule agonists, qHTS cell viability counter screen (AID 1346977); note: nearly all actives have a fitted effect of over 50% in size
Outline: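 Measures live-cell protease fluorescence (CellTiter-Fluor) in PXR-Luc HepG2 cells treated 24hr with compounds at 37C. Cells had 5hr to attach before pin transfer of DMSO solutions.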

[6] = Caspase-3/7 induction in HepG2 cells by small molecules, qHTS assay (AID 1346978); note: nearly all actives have a fitted effect of over 15% in size
Outline: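 Wild-type HepG2 cells (2,000/well) were settled 5 h at 37 C, 5% CO2, then exposed to compounds in DMSO for 17 h. Caspase-3/7 activity was read by luminescence 30 min after adding Caspase-Glo 3/7 reagent at room temperature.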

[7] = Caspase-3/7 induction in CHO-K1 cells by small molecules, qHTS cell viability counter screen (AID 1346979); note: nearly all actives have a fitted effect of over 35% in size
Outline: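 In the same wells as the caspase read, viability of compound-treated wild-type CHO-K1 cells was assessed using CellTiter-Fluor, added after 16hr at 37C and measured by fluorescence following 1hr further incubation.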

[8] = Caspase-3/7 induction in CHO-K1 cells by small molecules, qHTS assay (AID 1346980); note: nearly all actives have a fitted effect of over 15% in size
Outline: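 Wild-type cells were seeded at 1,500 per well and settled 5 hr at 37 C, 5% CO2, then exposed to DMSO-dissolved compounds for 17 hr. Caspase-Glo 3/7 reagent was added, and luminescence was read after 30min at room temperature.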

[9] = Caspase-3/7 induction in HepG2 cells by small molecules, qHTS cell viability counter screen (AID 1346981); note: series mostly up to about 92 µM; nearly all actives have a fitted effect of over 30% in size
Outline: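 After a 5-hr attachment period at 37 C and 5% CO2, wild-type HepG2 cells received compounds in DMSO. Sixteen hours later CellTiter-Fluor was dispensed and the fluorescent signal quantified after a further hour.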

[10] = biological target: Nuclear receptor subfamily 1 group I member 2 (Homo sapiens) (UniProt O75469); assay: Human pregnane X receptor (PXR) small molecule agonists, qHTS assay (AID 1346982); note: nearly all actives have a fitted effect of over 35% in size; note: potency is the fitted concentration of half-maximal effect
Outline: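 Tox21 qHTS; PXR-Luc HepG2; compounds pinned from DMSO; 24 hr, 37 C; ONE-Glo luciferase detection, 30 min room temperature.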

[11] = biological target: Cytochrome P450 2D6 (Homo sapiens) (UniProt P10635); assay: Cytochrome P450 Family 2 Subfamily D Member 6 (CYP2D6) small molecule antagonists: luciferase reporter qHTS assay (AID 1671196); note: series mostly up to about 120 µM; nearly all actives have a fitted effect of over 50% in size
Outline: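 Room-temperature luminescent CYP2D6 activity assay: compound preincubated 10 min with enzyme–substrate mix, NADPH-initiated reaction 1 h, detection reagent 20 min before reading.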

[12] = biological target: Cytochrome P450 2C9 (Homo sapiens) (UniProt P11712); assay: Cytochrome P450 Family 2 Subfamily C Member 9 (CYP2C9) small molecule antagonists: luciferase reporter qHTS assay (AID 1671198); note: nearly all actives have a fitted effect of over 50% in size; note: potency is the fitted concentration of half-maximal effect
Outline: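 CYP2C9 activity was measured with a P450-Glo proluciferin substrate. Enzyme–substrate mix was held with compound for 10 min at room temperature, then NADPH regeneration solution was added for 1 h at 37C. Luciferin product was read as luminescence.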

[13] = biological target: Voltage-gated inwardly rectifying potassium channel KCNH2 (Homo sapiens) (UniProt Q12809); assay: Human Ether-a-go-go-Related Gene (hERG) channel small molecule antagonists: fluorescence cell-based qHTS assay (AID 1671200);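 note: hERG-expressing U2OS cells given a thallium stimulus after FluxOR II dye loading; series mostly up to about 77 µM; nearly all actives have a fitted effect of over 50% in size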
Outline: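 Quantitative HTS in hERG-U2OS cells: thallium entry through the channel reports activity, read as continuous 480/540 nm fluorescence over 2 min after stimulus addition.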

[14] = biological target: Nuclear receptor subfamily 1 group I member 2 (Rattus norvegicus) (UniProt Q9R1A7); assay: Rat pregnane X receptor (rPXR) activation by small molecules, qHTS assay (AID 1346983); conditions: rPXR luciferase reporter cells, One-Glo luminescence, 24 h; max activation: stronger effect = higher value; note: nearly all actives have a fitted effect of over 20% in size
Outline: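 Cell-based rPXR luciferase reporter assay, 2,000 cells per well, rested 5hr at 37 C before compound addition in DMSO, then 24 hr at 37 C. One-Glo reagent was added and luminescence read after 30 min at room temperature.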

[15] = biological target: Nuclear receptor subfamily 1 group I member 2 (Homo sapiens) (UniProt O75469); assay: CYP3A4 induction through human pregnane X receptor (PXR) by small molecules, qHTS assay (AID 1346984); note: nearly all actives have a fitted effect of over 40% in size
Outline: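 Cells (DPX-2; HepG2 with PXR element plus CYP3A4-promoter luciferase) settled 5hr, then were treated 24hr at 37C. A 3hr, 3uM-final Luciferin-IPA step preceded luminescence measurement with One-Glo.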

[16] = biological target: Cytochrome P450 2C19 (Homo sapiens) (UniProt P33261); assay: Cytochrome P450 Family 2 Subfamily C Member 19 (CYP2C19) small molecule antagonists: luciferase reporter qHTS assay (AID 1671197); note: nearly all actives have a fitted effect of over 65% in size; note: potency is the fitted concentration of half-maximal effect
Outline: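 Relative luminescence units recorded 20 min after the detection reagent stopped a 1 h, 37C CYP2C19 reaction on proluciferin substrate, which was started by NADPH regeneration following 10 min room-temperature compound preincubation; ketoconazole positive control.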

[17] = biological target: Cytochrome P450 1A2 (Homo sapiens) (UniProt P05177); assay: Cytochrome P450 Family 1 Subfamily A Member 2 (CYP1A2) small molecule antagonists: luciferase reporter qHTS assay (AID 1671199); note: nearly all actives have a fitted effect of over 50% in size; note: potency is the fitted concentration of half-maximal effect
Outline: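 Room-temperature CYP1A2 reaction with proluciferin substrate: compounds added from DMSO, 10 min preincubation, NADPH regeneration for 1 h. Luciferin detection reagent then added; luminescence recorded as RLU.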

[18] = biological target: Cytochrome P450 3A4 (Homo sapiens) (UniProt P08684); assay: Cytochrome P450 Family 3 Subfamily A Member 4 (CYP3A4) small molecule antagonists: luciferase reporter qHTS assay (AID 1671201)
Outline: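 Inhibition of CYP3A4 is measured as loss of light: the enzyme converts a proluciferin substrate to luciferin, detected luminescently. Reaction ran 1 h at room temperature with NADPH regeneration after a 10 min compound preincubation.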

Chain of Nuclear receptor subfamily 1 group I member 2 (Homo sapiens) (O75469 whole entry, looked up): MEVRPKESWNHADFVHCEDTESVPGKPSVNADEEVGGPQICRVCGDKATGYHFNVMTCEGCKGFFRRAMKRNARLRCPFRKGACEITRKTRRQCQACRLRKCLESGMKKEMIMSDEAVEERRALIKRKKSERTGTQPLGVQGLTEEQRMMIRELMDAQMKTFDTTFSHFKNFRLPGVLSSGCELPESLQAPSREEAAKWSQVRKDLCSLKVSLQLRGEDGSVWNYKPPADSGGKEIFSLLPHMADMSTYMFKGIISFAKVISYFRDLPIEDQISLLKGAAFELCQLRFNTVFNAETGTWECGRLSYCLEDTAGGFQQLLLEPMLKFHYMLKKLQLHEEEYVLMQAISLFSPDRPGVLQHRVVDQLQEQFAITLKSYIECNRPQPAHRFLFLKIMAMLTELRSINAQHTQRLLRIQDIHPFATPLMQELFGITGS
Chain of Voltage-gated inwardly rectifying potassium channel KCNH2 (Homo sapiens) (Q12809 whole entry, looked up): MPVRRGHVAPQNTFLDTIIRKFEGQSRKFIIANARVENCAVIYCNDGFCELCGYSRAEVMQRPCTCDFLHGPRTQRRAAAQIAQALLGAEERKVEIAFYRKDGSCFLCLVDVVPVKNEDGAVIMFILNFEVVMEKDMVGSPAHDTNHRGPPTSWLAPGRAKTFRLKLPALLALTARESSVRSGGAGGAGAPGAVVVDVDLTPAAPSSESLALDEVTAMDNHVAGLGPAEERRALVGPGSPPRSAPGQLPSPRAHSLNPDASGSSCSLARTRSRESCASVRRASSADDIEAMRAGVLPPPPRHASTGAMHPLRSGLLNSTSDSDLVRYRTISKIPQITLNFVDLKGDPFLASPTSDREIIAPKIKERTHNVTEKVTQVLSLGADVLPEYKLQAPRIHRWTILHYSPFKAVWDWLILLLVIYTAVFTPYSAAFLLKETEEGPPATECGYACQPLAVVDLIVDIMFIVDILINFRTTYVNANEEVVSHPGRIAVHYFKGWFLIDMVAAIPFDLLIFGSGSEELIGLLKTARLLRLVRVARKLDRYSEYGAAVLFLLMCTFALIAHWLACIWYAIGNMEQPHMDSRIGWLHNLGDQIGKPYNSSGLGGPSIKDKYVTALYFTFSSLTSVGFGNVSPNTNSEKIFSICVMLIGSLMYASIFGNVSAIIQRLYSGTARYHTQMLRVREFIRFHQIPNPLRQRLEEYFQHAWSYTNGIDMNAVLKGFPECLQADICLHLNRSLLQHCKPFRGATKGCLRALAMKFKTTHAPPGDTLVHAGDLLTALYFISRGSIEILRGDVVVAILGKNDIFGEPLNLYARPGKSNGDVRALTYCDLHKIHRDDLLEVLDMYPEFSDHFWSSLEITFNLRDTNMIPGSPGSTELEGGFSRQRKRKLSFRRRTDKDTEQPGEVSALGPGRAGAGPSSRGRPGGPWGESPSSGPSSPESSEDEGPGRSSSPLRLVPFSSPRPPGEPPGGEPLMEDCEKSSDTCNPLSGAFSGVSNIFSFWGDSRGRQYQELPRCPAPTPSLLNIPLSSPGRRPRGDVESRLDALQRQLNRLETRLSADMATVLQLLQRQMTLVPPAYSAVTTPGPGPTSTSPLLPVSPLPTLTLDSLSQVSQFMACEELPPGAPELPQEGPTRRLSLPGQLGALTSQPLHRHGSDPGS
Chain of Nuclear receptor subfamily 1 group I member 2 (Rattus norvegicus) (Q9R1A7 whole entry, looked up): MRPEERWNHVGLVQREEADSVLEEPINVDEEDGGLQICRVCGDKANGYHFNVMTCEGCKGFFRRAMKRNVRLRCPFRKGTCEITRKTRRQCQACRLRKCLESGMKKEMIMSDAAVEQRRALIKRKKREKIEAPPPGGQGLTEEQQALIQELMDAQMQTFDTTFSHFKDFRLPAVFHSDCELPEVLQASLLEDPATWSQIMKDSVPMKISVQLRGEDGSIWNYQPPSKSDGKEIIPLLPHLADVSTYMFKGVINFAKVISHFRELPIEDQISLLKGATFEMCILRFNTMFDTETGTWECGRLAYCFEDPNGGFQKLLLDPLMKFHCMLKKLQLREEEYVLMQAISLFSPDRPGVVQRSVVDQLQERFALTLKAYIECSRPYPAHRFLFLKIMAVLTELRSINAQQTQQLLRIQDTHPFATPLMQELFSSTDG
Chain of Cytochrome P450 3A4 (Homo sapiens) (P08684 whole entry, looked up): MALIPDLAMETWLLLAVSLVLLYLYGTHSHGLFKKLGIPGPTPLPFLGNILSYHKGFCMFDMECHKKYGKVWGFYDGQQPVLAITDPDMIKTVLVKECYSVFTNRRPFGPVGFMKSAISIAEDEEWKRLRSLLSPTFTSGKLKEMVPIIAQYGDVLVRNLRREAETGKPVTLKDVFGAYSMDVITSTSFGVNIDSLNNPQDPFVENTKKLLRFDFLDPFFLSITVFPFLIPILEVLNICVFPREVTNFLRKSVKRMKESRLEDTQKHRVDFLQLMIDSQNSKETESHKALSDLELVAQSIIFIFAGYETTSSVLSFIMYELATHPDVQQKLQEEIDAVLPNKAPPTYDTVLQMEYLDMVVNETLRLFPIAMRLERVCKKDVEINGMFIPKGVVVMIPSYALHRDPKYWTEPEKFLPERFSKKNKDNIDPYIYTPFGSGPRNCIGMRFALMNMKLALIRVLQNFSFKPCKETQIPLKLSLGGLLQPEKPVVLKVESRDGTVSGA
Chain of Cytochrome P450 2D6 (Homo sapiens) (P10635 whole entry, looked up): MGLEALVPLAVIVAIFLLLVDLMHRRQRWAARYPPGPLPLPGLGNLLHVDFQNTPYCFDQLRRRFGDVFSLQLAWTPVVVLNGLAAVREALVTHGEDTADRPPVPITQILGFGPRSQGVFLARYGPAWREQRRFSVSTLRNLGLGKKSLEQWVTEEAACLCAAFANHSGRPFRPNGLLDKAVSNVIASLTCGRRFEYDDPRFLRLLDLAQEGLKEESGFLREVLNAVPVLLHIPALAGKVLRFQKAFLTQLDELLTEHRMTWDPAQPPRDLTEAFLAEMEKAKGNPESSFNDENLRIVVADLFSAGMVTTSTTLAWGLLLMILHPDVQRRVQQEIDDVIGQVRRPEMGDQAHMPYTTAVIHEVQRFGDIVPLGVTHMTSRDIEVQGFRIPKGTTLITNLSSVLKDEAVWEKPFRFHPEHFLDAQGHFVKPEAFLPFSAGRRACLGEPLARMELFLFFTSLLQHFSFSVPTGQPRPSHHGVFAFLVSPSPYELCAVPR
Chain of Cytochrome P450 1A2 (Homo sapiens) (P05177 whole entry, looked up): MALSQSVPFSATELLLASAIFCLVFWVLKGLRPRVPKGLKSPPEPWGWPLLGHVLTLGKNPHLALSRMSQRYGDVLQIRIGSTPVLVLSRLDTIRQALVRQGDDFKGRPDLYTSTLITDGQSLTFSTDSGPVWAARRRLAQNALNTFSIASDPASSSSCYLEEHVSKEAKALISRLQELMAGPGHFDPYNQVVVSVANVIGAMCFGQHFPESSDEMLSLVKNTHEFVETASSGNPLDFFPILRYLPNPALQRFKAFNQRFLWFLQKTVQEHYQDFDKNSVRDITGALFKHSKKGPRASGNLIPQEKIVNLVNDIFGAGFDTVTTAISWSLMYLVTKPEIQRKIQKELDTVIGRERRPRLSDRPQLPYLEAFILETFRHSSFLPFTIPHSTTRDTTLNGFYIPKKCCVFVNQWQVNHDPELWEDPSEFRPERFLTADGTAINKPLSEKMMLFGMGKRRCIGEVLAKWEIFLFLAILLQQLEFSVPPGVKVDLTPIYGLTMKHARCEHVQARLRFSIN
Chain of Cytochrome P450 2C9 (Homo sapiens) (P11712 whole entry, looked up): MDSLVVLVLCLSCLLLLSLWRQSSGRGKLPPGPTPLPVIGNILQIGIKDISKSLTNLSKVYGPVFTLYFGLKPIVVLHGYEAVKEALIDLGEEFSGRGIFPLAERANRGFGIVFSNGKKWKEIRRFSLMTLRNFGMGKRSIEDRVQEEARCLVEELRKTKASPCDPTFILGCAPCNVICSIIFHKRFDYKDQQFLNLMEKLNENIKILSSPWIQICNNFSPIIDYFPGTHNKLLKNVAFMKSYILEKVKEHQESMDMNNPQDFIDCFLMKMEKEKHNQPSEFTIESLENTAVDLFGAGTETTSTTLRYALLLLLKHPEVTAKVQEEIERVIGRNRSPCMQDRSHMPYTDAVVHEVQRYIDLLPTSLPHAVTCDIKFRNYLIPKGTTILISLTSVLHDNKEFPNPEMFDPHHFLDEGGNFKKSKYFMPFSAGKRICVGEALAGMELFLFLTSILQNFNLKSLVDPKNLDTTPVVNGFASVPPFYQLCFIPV
Chain of Cytochrome P450 2C19 (Homo sapiens) (P33261 whole entry, looked up): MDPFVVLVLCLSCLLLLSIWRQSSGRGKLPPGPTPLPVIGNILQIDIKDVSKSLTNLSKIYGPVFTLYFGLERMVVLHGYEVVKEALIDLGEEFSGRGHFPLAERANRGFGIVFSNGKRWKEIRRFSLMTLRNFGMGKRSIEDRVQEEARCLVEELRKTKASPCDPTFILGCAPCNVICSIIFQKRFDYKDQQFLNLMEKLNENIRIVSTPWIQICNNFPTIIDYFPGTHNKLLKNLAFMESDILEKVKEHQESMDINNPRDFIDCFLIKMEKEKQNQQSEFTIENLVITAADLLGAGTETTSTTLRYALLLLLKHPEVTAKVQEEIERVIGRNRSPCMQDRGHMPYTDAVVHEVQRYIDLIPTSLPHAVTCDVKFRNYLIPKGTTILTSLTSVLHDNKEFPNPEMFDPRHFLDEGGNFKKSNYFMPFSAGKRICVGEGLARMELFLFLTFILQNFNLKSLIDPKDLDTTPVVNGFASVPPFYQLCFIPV
Chain of Thyrotropin-releasing hormone receptor (Homo sapiens) (P34981 whole entry, looked up): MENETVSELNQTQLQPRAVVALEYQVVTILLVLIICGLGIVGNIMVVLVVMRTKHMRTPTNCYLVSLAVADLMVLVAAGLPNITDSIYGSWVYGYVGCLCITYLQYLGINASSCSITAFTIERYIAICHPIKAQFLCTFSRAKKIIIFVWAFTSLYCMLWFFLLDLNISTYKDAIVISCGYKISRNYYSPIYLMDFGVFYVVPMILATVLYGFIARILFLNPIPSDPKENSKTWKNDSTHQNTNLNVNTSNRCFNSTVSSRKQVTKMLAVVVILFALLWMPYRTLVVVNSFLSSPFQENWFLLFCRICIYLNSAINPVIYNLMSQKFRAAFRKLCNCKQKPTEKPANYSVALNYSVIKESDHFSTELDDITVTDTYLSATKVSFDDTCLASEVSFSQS

Row | SMILES | outcome [1] | outcome [2] | outcome [3] | outcome [4] | Potency [5] | outcome [6] | Potency [7] | outcome [8] | Potency [9] | Potency [10] | Potency [11] | Potency [12] | Potency [13] | max activation [14] [%] | outcome [15] | Potency [16] | Potency [17] | Potency [18]
1 | COC(OC)C(C)c1ccccc1 (stereo not drawn) | inactive | inactive | inactive | inactive | inactive | inactive | inactive | inactive | inactive | inactive | inactive | inactive | inactive |  |  |  |  | 
2 | CCNC(=O)/C=C/c1cccc(Br)c1 | inactive | inactive | inactive | inactive | inactive | inactive | inactive | inactive | inactive | 26.6 µM (active) | inactive | inactive |  | 11.4 | inactive | inactive | 2.57 µM (active) | inactive
3 | CC(C)CCCCCCOC(=O)C1CCCCC1C(=O)OCCCCCCC(C)C (stereo not drawn) | inactive | inactive | inactive | inactive | inactive | inactive | inactive | inactive | inactive | inactive | inactive |  |  |  |  |  | inactive | 
4 | O=[Si]=O | inactive | inactive | inactive | inactive | inactive | inactive | inactive | inactive | inactive | inactive | inactive | inactive | inactive |  |  | inactive | inactive | inactive
5 | COc1ccc(/C=N/NC(=O)c2ccncc2)cc1OC | inactive | inactive | inactive | inactive | inactive | inactive | inactive | inactive | inactive | inactive |  | 17.4 µM (active) | inactive | -2.5 | inactive |  |  | 
6 | O=C(O)/C=C/c1ccccc1 | inactive | inactive | inactive | inactive | inactive | inactive | inactive | inactive | inactive | inactive |  | inactive | inactive | -6.4 | inactive | inactive | inactive | inactive
7 | FC(F)(F)/C(=N\OCC1OCCO1)c1ccc(Cl)cc1 | inactive | inactive | inactive | inactive | inactive | inactive | inactive | inactive | inactive | inactive |  | 31.7 µM (active) | inactive |  |  | 1.59 µM (active) | 2.24 µM (active) | inactive
8 | CCCCCCCCCCCCCC(=O)OC | inactive | inactive | inactive | inactive | inactive | inactive | inactive | inactive | inactive | inactive | inactive | inactive | inactive |  |  |  | inactive | 
9 | O=C(c1ccc2c(c1)C(=O)OC2=O)c1ccc2c(c1)C(=O)OC2=O | inactive | inactive | inactive | inactive | inactive | inactive | inactive | inactive | inactive | inactive | inactive | inactive | inactive |  |  | inactive |  | inactive
